# Legend:
# Experiment in all cases: PBM binding z-score (relative to random genomic background probes); higher = stronger binding; sequences stand for … in GC…GCGATTGACAGCGTAGAATGAAGG
# [1] = system: FXR:RXRa (NR concentration 270 nM, RXRa partner concentration 90 nM)
# Outline: (§1)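 For binding z-scores, the reference was random background probes on custom Agilent 4×180K protein-binding microarrays. These arrays were incubated 1 h with ligand-free nuclear receptor dimers in PBS pH 7.4, 2% milk, 0.02% Triton X-100, 1 mM DTT, 0.2 mg/mL BSA and 0.4 mg/ml salmon testes DNA. Fluorescence was scanned after antibody detection of each partner (one per run) and regression-normalized.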
# [2] = system: LXRa:RXRa (NR concentration 270 nM, RXRa partner concentration 90 nM)
# Outline: as §1
# [3] = system: LXRa homodimer (NR concentration 270 nM)
# Outline: as §1
# [4] = system: LXRb:RXRa (NR concentration 270 nM, RXRa partner concentration 90 nM)
# Outline: as §1
# [5] = system: LXRb homodimer (NR concentration 270 nM)
# Outline: as §1
# [6] = system: PPARa:RXRa (NR concentration 270 nM, RXRa partner concentration 90 nM)
# Outline: as §1
# [7] = system: PPARg:RXRa (NR concentration 180 nM, RXRa partner concentration 90 nM)
# Outline: as §1
# [8] = system: PPARg:RXRa 270nM:90nM, anti-RXR (NR concentration 270 nM, RXRa partner concentration 90 nM)
# Outline: as §1
# [9] = system: PPARg:RXRa 30nM:10nM, anti-RXR (NR concentration 30 nM, RXRa partner concentration 10 nM)
# Outline: as §1
# [10] = system: PPARg:RXRa 90nM:30nM, anti-RXR (NR concentration 90 nM, RXRa partner concentration 30 nM)
# Outline: as §1
# [11] = system: PPARg:RXRa DBDmut IVT, anti-RXR (DBD mutation: RXRa K156A/R161A, NR concentration 270 nM, RXRa partner concentration 90 nM)
# Outline: as §1
# [12] = system: PPARg:RXRa IVT, anti-PPARg (NR concentration 270 nM, RXRa partner concentration 90 nM)
# Outline: as §1
# [13] = system: PPARg DBDmut:RXRa IVT, anti-PPARg (DBD mutation: PPARg1 K132A/R137A, NR concentration 270 nM, RXRa partner concentration 90 nM)
# Outline: as §1
# [14] = system: PPARg DBDmut IVT, anti-PPARg (DBD mutation: PPARg1 K132A/R137A, NR concentration 270 nM)
# Outline: as §1
# [15] = system: PPARg homodimer (NR concentration 180 nM)
# Outline: as §1
# [16] = system: PXR:RXRa (NR concentration 270 nM, RXRa partner concentration 90 nM)
# Outline: as §1
# [17] = system: PXR homodimer (NR concentration 270 nM)
# Outline: as §1
# [18] = system: RARa:RXR (NR concentration 270 nM, RXRa partner concentration 90 nM)
# Outline: as §1
# [19] = system: RARa homodimer (NR concentration 270 nM)
# Outline: as §1
# [20] = system: RARb:RXRa (NR concentration 270 nM, RXRa partner concentration 90 nM)
# Outline: as §1
Sequence,PBM binding z-score [1],PBM binding z-score [2],PBM binding z-score [3],PBM binding z-score [4],PBM binding z-score [5],PBM binding z-score [6],PBM binding z-score [7],PBM binding z-score [8],PBM binding z-score [9],PBM binding z-score [10],PBM binding z-score [11],PBM binding z-score [12],PBM binding z-score [13],PBM binding z-score [14],PBM binding z-score [15],PBM binding z-score [16],PBM binding z-score [17],PBM binding z-score [18],PBM binding z-score [19],PBM binding z-score [20]
TCATATACGTAAATGCTAGGTGAAAGTCCGATCT,0.742,0.449,0.327,0.861,0.278,0.771,0.633,2.14,3.51,2.66,2.16,0.926,0.89,1.72,0.664,0.565,0.25,0.743,0.987,0.357
AGAATGAGGTTAAGATCAGTGAAACAGAATACAT,2.32,3.08,0.0147,1.91,-0.196,3.6,2.38,2.25,1.23,1.78,2.35,2.8,1.66,0.567,0.498,1,-0.347,1.84,-0.219,1.74
GGAACGAGGCCAAAGTTGATAGCATCTGTCGACG,0.0318,-0.0376,-0.578,-0.183,-0.827,3.46,5.8,6.25,5.14,6.31,2.57,2.98,-0.146,-0.0906,0.104,0.113,-0.124,0.441,-0.395,1.33
CATCCAAGGTCAGAGAGGTCAGTGAATGCCGAGT,6.31,5.84,4.54,4.58,1.57,5.23,4.13,4.43,1.5,2.83,2.91,3.85,0.635,-0.591,4.41,6.17,12,5.72,3.06,5.38
CGAACTAGGTCAAGGACAGGGAATCTCCGCACGC,3.17,2.12,0.324,1.32,-0.364,4.52,7.01,6.26,3.78,5.95,8.32,7.95,1.81,0.477,3.11,1.05,0.302,2.12,0.471,4
AGAATGAGGTAATACGTAGATCAGGGAAGAAAGT,0.302,0.0343,-0.0872,0.215,-0.209,0.49,1.04,0.841,0.517,0.757,3.49,0.83,1.02,0.684,-0.201,0.144,0.294,0.431,0.262,0.0493
CGAACAAGGGCATGAGTTGATAGCAAATGCCGAT,-0.0162,0.00346,-0.221,-0.134,-0.495,0.425,0.963,0.765,0.259,0.196,1.66,0.813,-0.522,-0.153,0.0917,-0.0332,-0.184,-0.0493,0.0122,2.02
TCTTGTAGATCAATAGAGGTTAAGTAAGTGCGCT,1.18,3.63,0.745,1.96,-0.0782,2.03,0.0612,1.68,2.63,2.16,1.78,1.22,0.705,0.692,0.3,3.96,0.52,2,0.239,0.993
ACTATTAGCTGAGACGAGGGCAACCGATAGGTTG,0.185,-0.00873,0.0861,0.0453,0.238,0.0501,0.663,0.238,-0.205,0.302,-0.032,0.377,-0.216,-0.0358,-0.21,0.33,0.536,0.226,0.488,0.935
CGAACTAGGTCAGAACATGACAGTGAAGGATGAT,0.703,0.762,-0.0558,0.426,-0.161,3.07,5.35,4.49,2.05,3.4,6.77,7.31,2.34,1.77,1.17,0.243,-0.286,0.937,0.0136,2.58
ACTATTAGTTGAGTCGAGGGCAACCGATAGGTTG,0.84,0.505,0.226,0.34,0.349,0.703,0.466,0.452,0.0326,0.43,0.363,0.962,0.679,0.368,0.693,1.34,0.315,0.785,0.945,1.14
GCTAGCAGGCCATTTGGGTCACTAAATGACGGGC,0.069,-0.203,-0.746,-0.105,-1.17,1.44,0.795,0.692,-0.344,0.257,1.58,2.38,-1.03,-1.18,-0.0846,0.38,-0.331,0.585,-0.777,1.42
CAAACTAGGTCACAGGAAGGTCAAAGTCCGCATG,5.68,6.01,4.15,4.78,1.18,6.19,9.73,7.57,5.77,7.73,8.64,8.8,3.59,2.12,6.59,5.73,1.51,7.15,2.2,4.93

# From the supplement of paper PMC6555819
